MPTP block – blocks calcium-induced mitochondrial swelling. isolated mouse mitochondria, Ca2+ swelling absorbance, 30 min. inhibition, % at 10 µM. hit rate 1.4% among 360,000;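 active = inhibition of 50% or more, scaled per plate between neutral and stimulator controls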
GRIN3A LBD mod – NR3A (human) ligand-binding domain modulation. AID 1259313. NR3A LBD differential scanning fluorimetry, Tm shift; 0% = protein alone, 100% = glycine-bound protein. hit rate 2.5% among 340,000. Tm shift relative to glycine control, % at 25 µM;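 active = melting temperature shift of at least 10% of the positive control shift, at one fixed dose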
Gli-Sufu block – Gli-Sufu pathway antagonism | Sufu-KO-LIGHT fibroblasts, Gli luciferase reporter luminescence | inhibition, % at 5 µM | hit rate 0.74% among 340,000 | AID 588413;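 active = inhibition above about 55%, limit read from the data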
Mdm2 MdmX PPI – disrupts the human Mdm2-MdmX interaction | SaOS-2 split-luciferase Mdm2/MdmX complementation, luminescence | O15151+Q00987 | inhibition, % at 8 µM | hit rate 3% among 330,000;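 active = inhibition of at least 50% at 8 µM in the primary screen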
Target sequence (O15151 whole entry, looked up): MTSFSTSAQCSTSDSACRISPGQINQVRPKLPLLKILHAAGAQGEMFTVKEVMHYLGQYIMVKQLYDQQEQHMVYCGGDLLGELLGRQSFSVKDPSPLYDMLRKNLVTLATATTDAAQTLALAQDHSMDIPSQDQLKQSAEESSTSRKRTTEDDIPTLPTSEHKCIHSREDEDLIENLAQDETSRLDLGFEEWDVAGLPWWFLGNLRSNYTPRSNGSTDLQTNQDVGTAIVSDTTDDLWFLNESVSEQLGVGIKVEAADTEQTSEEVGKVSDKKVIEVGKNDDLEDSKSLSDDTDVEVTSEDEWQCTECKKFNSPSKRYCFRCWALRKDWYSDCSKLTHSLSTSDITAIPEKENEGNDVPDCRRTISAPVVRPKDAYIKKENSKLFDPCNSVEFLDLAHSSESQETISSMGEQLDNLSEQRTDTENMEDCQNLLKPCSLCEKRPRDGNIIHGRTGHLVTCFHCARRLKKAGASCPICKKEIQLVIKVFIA
Target sequence (Q00987 whole entry, looked up): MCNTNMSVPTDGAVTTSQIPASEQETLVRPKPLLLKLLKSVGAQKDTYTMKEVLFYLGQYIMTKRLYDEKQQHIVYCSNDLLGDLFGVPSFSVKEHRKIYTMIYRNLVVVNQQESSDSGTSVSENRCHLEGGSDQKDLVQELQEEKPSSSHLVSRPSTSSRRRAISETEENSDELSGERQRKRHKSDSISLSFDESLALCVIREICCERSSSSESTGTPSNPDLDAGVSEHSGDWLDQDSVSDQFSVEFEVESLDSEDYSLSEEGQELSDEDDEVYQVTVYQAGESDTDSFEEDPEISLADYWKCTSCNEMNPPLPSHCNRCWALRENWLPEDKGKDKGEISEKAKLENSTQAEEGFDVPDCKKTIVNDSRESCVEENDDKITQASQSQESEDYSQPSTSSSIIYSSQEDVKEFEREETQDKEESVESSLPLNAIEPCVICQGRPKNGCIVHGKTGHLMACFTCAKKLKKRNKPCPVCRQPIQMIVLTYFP
CSC inhib – blocks cancer stem cells; AID 2717; inhibition, % at 7.5 µM; cancer stem cell-like cells viability, luminescence; hit rate 1.1% among 300,000; in the data active = inhibition above about 75%; inconclusive = no clear call, values can overlap the other calls; tested in HMLE shEcad cells
Beta cell apopt – beta cell apoptosis inhibition. INS-1E cytokine-induced death, ATP luminescence, 48 h; percent of positive-control rescue, neutral wells zero. protection from apoptosis, % (test concentration not listed). hit rate 0.8% among 300,000. AID 435005;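 active = Every replicate reaches about 75%, or at least half do and their mean reaches it too, limit read from the data; inconclusive = At least half of replicates reach the limit but their mean does not; inactive = Under half of replicates reach the limit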;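 note: higher means more ATP so stronger rescue from cytokine killing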
Mdm2 MdmX conf – human Mdm2/MdmX binding inhibition, confirmed; shares compounds with Mdm2 MdmX PPI; luminescent assay; inhibition, % at 8 µM; hit rate 55% among 10,000; in the data active = inhibition above about 40%
Full FLuc ctr – counter-screen for Mdm2/MdmX inhibitors: full-length luciferase; shares compounds with Mdm2 MdmX PPI; SaOS-2 full-length luciferase counterscreen, luminescence; inhibition, % at 8 µM; hit rate 77% among 6,200;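 active = mean inhibition at 8 µM reaching about 37%, which flags the compound as non-specific, limit read from the data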;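 note: p53-null SaOS-2 cells with luciferase driven by a doxycycline-inducible promoter; compound on cells about two nights before reading with doxycycline added after day one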
Each line names hits and unclear results; the compound was inactive in the other large screens (follow-up assays come after a bar, where shown). Hits are enriched below; roughly 6.6% of the tested compounds scored in any of these assays.

COc1ccccc1-c1c(C)c(C)nc(N)c1C#N	none (no result: CSC inhib)
C[C@@H]1CN([C@@H](C)CO)C(=O)CCCn2cc(nn2)CO[C@H]1CN(C)C(=O)Oc1ccccc1	none (no result: GRIN3A LBD mod, Gli-Sufu block, Mdm2 MdmX PPI, CSC inhib, Beta cell apopt)
CCOc1ccc(S(=O)(=O)N(C)c2ccc(OCC(=O)NCc3cccnc3)cc2)cc1	none
N=c1c2c(-c3ccccc3)c(-c3ccccc3)n(Cc3ccco3)c2ncn1CCCn1ccnc1	none (no result: Mdm2 MdmX PPI)
CCOC(=O)CSc1nnc(-c2cccs2)n1-c1ccccc1	none
Cc1ccc(-c2nnc(CSc3nnc(COc4cccc5ccccc45)n3-c3ccccc3)o2)cc1	Mdm2 MdmX PPI 63.4 (no result: CSC inhib) | Mdm2 MdmX conf inactive
O=c1c2ccc(Cl)cc2nc(-c2cccc(C(F)(F)F)c2)n1O	Mdm2 MdmX PPI 88 | Mdm2 MdmX conf inactive
COc1ccc(-n2ncc3c(NCc4ccc5c(c4)OCO5)ncnc32)cc1	Mdm2 MdmX PPI 59 | Mdm2 MdmX conf inactive
COc1ccc(/C=C/c2nc(N)nc(-c3ccccc3O)n2)cc1OC	GRIN3A LBD mod 28, Mdm2 MdmX PPI 61 | Mdm2 MdmX conf 44 | Full FLuc ctr 84
Cc1cc(C)cc(C(=O)O/N=C(\N)c2ccc(Br)cc2)c1	Mdm2 MdmX PPI 100 | Mdm2 MdmX conf 78 | Full FLuc ctr 90
COc1ccc(NC(=O)c2cc(-c3cc(Cl)ccc3O)n[nH]2)c(OC)c1	GRIN3A LBD mod 31, Mdm2 MdmX PPI 69 | Mdm2 MdmX conf inactive
COc1ccc(CCn2c(=N)c(C(=O)NC3CCCC3)cc3c(=O)n4ccccc4nc32)cc1	Mdm2 MdmX PPI 52 | Mdm2 MdmX conf inactive
COc1ccc(CC(=O)NC(CC(=O)O)c2ccc(OC)cc2)cc1 (stereo not given)	none
Cc1cc(C)c2nc(/N=C(\N)NC(=O)Nc3ccccc3)nc(C)c2c1	Mdm2 MdmX PPI 54 | Mdm2 MdmX conf 48 | Full FLuc ctr 70
CCC(CO)Oc1cc(NC(=O)c2ccc(C)cc2)c2ncn(C(C)C)c2c1 (stereo not given)	none
CC(C)Oc1cccc(C(=O)C2CCCN(C(=O)c3cncs3)C2)c1 (stereo not given)	none
C[C@@H]1CN([C@@H](C)CO)C(=O)c2cc(Br)cnc2O[C@H]1CN(C)C(=O)c1ccncc1	none (no result: GRIN3A LBD mod, Gli-Sufu block, Mdm2 MdmX PPI, CSC inhib, Beta cell apopt)
COc1cc(C(=O)N/N=C(\Cc2ncc[nH]2)c2ccccc2)cc(OC)c1OC	Mdm2 MdmX PPI 53.6, CSC inhib 91.3 | Mdm2 MdmX conf 50.0 | Full FLuc ctr inactive
CCCCCc1cc(=O)oc2c(C(CCN(CC)CC)c3ccc(OC)cc3)c(OC)cc(OC)c12 (stereo not given)	Mdm2 MdmX PPI 100, Beta cell apopt 98 | Mdm2 MdmX conf inactive | Full FLuc ctr 51
CC(CC(=O)O)CC(=O)Nc1cc(C(F)(F)F)cc(C(F)(F)F)c1 (stereo not given)	none
O=C(N/N=C/c1ccc(Sc2nc3ccccc3s2)c([N+](=O)[O-])c1)c1ccccn1	Mdm2 MdmX PPI 74 | Mdm2 MdmX conf 52 | Full FLuc ctr 55
O=C(COC(=O)c1n[nH]c2ccccc12)NC(=O)NC12CC3CC(CC(C3)C1)C2	Mdm2 MdmX PPI 54 | Mdm2 MdmX conf inactive | Full FLuc ctr 72
N/C(=N\OC(=O)C12CC3CC(CC(C3)C1)C2)c1cccnc1	Mdm2 MdmX PPI 71.0 | Mdm2 MdmX conf inactive
C=CCNC(=O)N1C2=NC(C(=O)OC)=C(C(=O)OC)[C@@H]3N(Cc4ccccc4)c4ccccc4[C@]23C[C@H]1C(=O)OC	none
CNc1ncnc2c1ncn2[C@H]1CN(Cc2cccnc2)C[C@@H](CO)O1	none (no result: GRIN3A LBD mod, Gli-Sufu block, Mdm2 MdmX PPI, CSC inhib, Beta cell apopt)
CCOC(=O)C1=C(c2ccccc2)NC(N)=NC1c1ccc(OCc2ccc(Cl)cc2)c(OC)c1 (stereo not given)	Mdm2 MdmX PPI 100, CSC inhib 76 | Mdm2 MdmX conf 60 | Full FLuc ctr 94
CCOC(=O)c1cc(CC)sc1NC(=O)COc1ccc2c(C)cc(=O)oc2c1	Mdm2 MdmX PPI 82 | Mdm2 MdmX conf 43 | Full FLuc ctr 46
COc1cc(/C=N/Nc2nc(Nc3ccccc3)nc(N3CCOCC3)n2)ccc1OC(=O)c1ccco1	Mdm2 MdmX PPI 52 | Mdm2 MdmX conf inactive
Cc1c(C)n(CCc2ccccc2)c2ncnc(NCCO)c12	none
COc1ccc(C(O)(CC(C)C)C(CN2CCOCC2)c2ccccc2)cc1 (stereo not given)	Mdm2 MdmX PPI 77 | Mdm2 MdmX conf 77 | Full FLuc ctr inactive
CCNC(=O)COC(=O)c1ccc(-c2nc3ccccc3s2)s1	none
Cc1ccc(S(=O)(=O)Cc2ccc(C(=O)OCc3ccccc3)cc2)cc1	none
O=S(=O)(c1ccc(Cl)c(C(F)(F)F)c1)N1CCN(c2ccccn2)CC1	none
CC1CCN(C(=O)c2ccc3c(c2NCCO)C(=O)c2ccccc2C3=O)CC1	none
Cc1ccc(N2C(=O)N3[C@H](c4ccc(F)cc4)[C@@H]4C(=O)N(C5CCCCC5)C(=O)[C@@H]4[C@]3(Cc3ccccc3)C2=O)cc1	Mdm2 MdmX PPI 61 (no result: Beta cell apopt) | Mdm2 MdmX conf 70 | Full FLuc ctr 57
c1ccc(Cc2c(C3CCCCC3)nc3c4ccccc4ccn23)cc1	none (no result: GRIN3A LBD mod, Gli-Sufu block, Mdm2 MdmX PPI, CSC inhib, Beta cell apopt)
CCCN(CCC)C(=S)NC(=O)c1ccc(-c2ccccc2)cc1	Mdm2 MdmX PPI 55.2 | Mdm2 MdmX conf inactive
COc1ccc(Cl)cc1NC(=O)CC(=O)Nc1cc(Cl)ccc1OC	Mdm2 MdmX PPI 66 | Mdm2 MdmX conf inactive
Cc1ccc(Cl)cc1NC1=C/C(=N\S(=O)(=O)c2cccs2)c2ccccc2C1=O	Mdm2 MdmX PPI 81, CSC inhib 101, Beta cell apopt 111 | Mdm2 MdmX conf 100 | Full FLuc ctr 52
O=C(CCc1cccc(Cl)c1)NC1CCCN(Cc2ccccc2F)C1 (stereo not given)	none (no result: Beta cell apopt)
CC(=O)Oc1cc2c(cc1Cl)C1(CC(c3ccccc3Cl)O2)CC(C)(C)NC(=S)N1 (stereo not given)	Mdm2 MdmX PPI 56 | Mdm2 MdmX conf inactive
COc1ccc(C(=O)O/N=C(\N)c2ccncc2)cc1OC	none
COc1ccc(-n2nc(C(=O)NCC(=O)Nc3ccccn3)c3ccccc3c2=O)cc1Cl	Mdm2 MdmX PPI 88 (no result: CSC inhib, Beta cell apopt) | Mdm2 MdmX conf inactive
COc1cccc(-c2cc(=O)c3cc(NC(=O)c4ccccc4)ccc3[nH]2)c1	GRIN3A LBD mod 26, Mdm2 MdmX PPI 59 | Mdm2 MdmX conf 58 | Full FLuc ctr 42
O=C(Cn1cnc2sc(-c3ccccc3)cc2c1=O)NCCc1ccccc1	Mdm2 MdmX PPI 93 | Mdm2 MdmX conf inactive | Full FLuc ctr 98
CCOc1cc(/C=N/NC(=O)Cc2ccc(C(F)(F)F)cc2[N+](=O)[O-])c(Br)cc1OC	Mdm2 MdmX PPI 77.1 | Mdm2 MdmX conf 54.8 | Full FLuc ctr inactive
Cc1ccccc1NC(=S)NCc1ccc(Cl)cc1	none
COC(=O)c1c(C)oc2ccc(N(C(=O)c3ccncc3)S(=O)(=O)c3ccc(C)cc3)cc12	Mdm2 MdmX PPI 56 | Mdm2 MdmX conf 52 | Full FLuc ctr 86
CS(=O)(=O)N(CC(=O)N1CCc2ccccc2C1)c1cccc(F)c1	none
O=C(Nc1ccc2c(c1)OCO2)c1csc([C@@H]2O[C@H](CO)[C@H](O)[C@H](O)[C@H]2O)n1	none (no result: GRIN3A LBD mod, Gli-Sufu block, Mdm2 MdmX PPI, CSC inhib, Beta cell apopt)
CCCCn1nc(C(=O)Nc2ccc3c(c2)OCCO3)c2ccccc2c1=O	Mdm2 MdmX PPI 58 (no result: CSC inhib) | Mdm2 MdmX conf inactive
Cc1ccc(C(C)C)c(OC/C(O)=C(\C#N)c2nc3ccccc3[nH]2)c1	Mdm2 MdmX PPI 59 | Mdm2 MdmX conf inactive
COc1cc(NC(=O)CCNS(=O)(=O)c2cc(Br)cnc2N)cc(OC)c1	none (no result: Gli-Sufu block)
CC(C)(C)OC(=O)N1CCC[C@@H]1C(=O)N1CCC[C@@H]1C(=O)NCc1ccccc1Cl	none (no result: GRIN3A LBD mod, Gli-Sufu block, Mdm2 MdmX PPI, CSC inhib, Beta cell apopt)
COc1cc(C(=O)Nc2ccc3c(c2)Cc2ccccc2-3)cc(OC)c1OC	none
